According to PubChem BioAssay (NCI):
The panel holds about 83,000 compounds, 20% with a hit somewhere; the sample as a whole holds those more often.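 96-well plates, one dose, 48 hours. Percent growth reported; active if below 10.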 Values without a mark were called inactive. Active and inactive are the calls of the source.

What was measured:
Experiment in all cases: NCI-60 one-dose screen, 48 h (100 = growth as untreated, 0 = no growth, -100 = all killed)
Details in all cases: 10 µM unless noted
DU-145 prostate = system: DU-145 prostate
K-562 leukemia = system: K-562 leukemia
MALME-3M melanoma = system: MALME-3M melanoma
MDA-MB-231 breast = system: MDA-MB-231 breast
RXF 393 renal = system: RXF 393 renal
SF-268 CNS = system: SF-268 CNS
SF-539 CNS = system: SF-539 CNS
UACC-257 melanoma = system: UACC-257 melanoma
M14 melanoma = system: M14 melanoma
HCT-15 colon = system: HCT-15 colon
HT29 colon = system: HT29 colon
SNB-75 CNS = system: SNB-75 CNS
SNB-19 CNS = system: SNB-19 CNS
PC-3 prostate = system: PC-3 prostate
UACC-62 melanoma = system: UACC-62 melanoma
LOX IMVI melanoma = system: LOX IMVI melanoma
SK-MEL-28 melanoma = system: SK-MEL-28 melanoma
SF-295 CNS = system: SF-295 CNS
U251 CNS = system: U251 CNS
SK-MEL-5 melanoma = system: SK-MEL-5 melanoma

| Compound | growth (DU-145 prostate) | growth (K-562 leukemia) | growth (MALME-3M melanoma) | growth (MDA-MB-231 breast) | growth (RXF 393 renal) | growth (SF-268 CNS) | growth (SF-539 CNS) | growth (UACC-257 melanoma) | growth (M14 melanoma) | growth (HCT-15 colon) | growth (HT29 colon) | growth (SNB-75 CNS) | growth (SNB-19 CNS) | growth (PC-3 prostate) | growth (UACC-62 melanoma) | growth (LOX IMVI melanoma) | growth (SK-MEL-28 melanoma) | growth (SF-295 CNS) | growth (U251 CNS) | growth (SK-MEL-5 melanoma) |
| --- | --- | --- | --- | --- | --- | --- | --- | --- | --- | --- | --- | --- | --- | --- | --- | --- | --- | --- | --- | --- |
| N#CC1=C(N)Oc2nc[nH]c(=O)c2C1c1cccs1 (configuration not stated) | 107% | 104% | 112% | 106% | 97.8% | 108% | 101% | 98.4% | 111% | 99.8% | 99% | 92.6% | 104% | 97.9% | 104% | 100% | 102% | – | – | – |
| Cc1nc([C@H]2CC[C@H]3[C@@H]4CCC5=CC(=O)CC[C@]5(C)[C@H]4CC[C@]23C)cs1 | 99.7% | 18% | 99.5% | 97.4% | – | 91.7% | 93.4% | 39.2% | 74.1% | 75.2% | 62.2% | 104% | 91.3% | 19.6% | – | 56.5% | 93.4% | 46.1% | 66% | 24.7% |
| CCc1ccc2c(c1)N(CCO)C1=C(C(=O)OC1)C2c1cccc(Br)c1 (configuration not stated) | 12% | 14.8% | – | 34.9% | 10.9% | 47.2% | -8.23% (active) | 63.4% | 10.8% | 26.3% | 3.88% (active) | 2.55% (active) | 37.9% | 30.1% | 35.5% | 42.2% | 49% | -19.3% (active) | – | 33.2% |
| CCc1ccc2c(c1)N(CCO)C1=C(C(=O)OC1)C2c1cccc(Cl)c1 (configuration not stated) | 11.3% | 13.3% | – | 30.8% | 10.1% | 44.9% | -12.6% (active) | 62.2% | 4.38% (active) | 15.9% | 4.49% (active) | 18.9% | 36.4% | 28.8% | 21.8% | 44.3% | 50.3% | -15.6% (active) | 18.1% | 32.1% |
| Cc1cc(C#Cc2ccccc2)ccc1-n1c(/C=C/c2ccc(F)cc2)nc2ccccc2c1=O | 98.5% | 48.5% | – | 75.9% | 99.1% | 86.4% | 102% | 86.7% | 81.2% | 69.8% | 59.3% | 86.5% | 88.5% | 18.2% | 55.1% | 71.2% | 94.4% | – | 82% | 36.8% |
| CCCCN(CCCC)CCC(=O)c1ccc(OC)c2ccccc12 | 79.4% | 67.1% | 124% | 106% | – | 95% | 87% | 86.4% | 104% | 99.7% | 98% | 97.7% | 87% | 84.7% | 93.5% | 78.9% | 154% | 100% | 86.7% | 101% |
| Cc1cc(O)ccc1C1=NN(c2ccc(S(N)(=O)=O)cc2)C(=O)CC1 | 89.9% | 15.7% | 45.3% | 73.8% | – | 68.5% | 45.1% | 59.7% | 29.7% | 35.2% | 11.2% | 63% | 82.3% | 50.7% | 27.2% | 63% | 58% | 30.4% | 53% | 25.2% |
| COc1cc(C2C=C(C)N=C3SC=NN32)cc(OC)c1OC (configuration not stated) | 115% | 108% | – | 104% | 113% | 111% | 99.1% | 94.8% | 109% | 106% | 101% | 105% | 95.9% | 72.7% | 100% | 95.8% | 100% | 107% | 93.5% | 103% |
| O=C(Nc1ccccc1Cl)Oc1ccc2ccccc2c1 | 107% | 85.3% | – | 88.7% | 99.6% | 101% | 92.5% | 93.5% | 101% | 99.2% | 98.9% | 83.7% | 98.3% | 102% | 91.8% | 95.1% | 106% | – | 103% | 110% |
| Fc1ccc(-c2nnc(N3CCOCC3)c3ccccc23)cc1 | 104% | 99% | 82.9% | 107% | – | 103% | 99.2% | 94.7% | 93.9% | 99.1% | 111% | 101% | 88.8% | 95.8% | 96.1% | 104% | 106% | – | 108% | 96.9% |
| CC(=O)[C@@]1(O)[C@H](C)C[C@H]2[C@@H]3C=C(C)C4=Cc5c(cnn5-c5ccccc5)C[C@]4(C)[C@H]3[C@@H](O)C[C@@]21C | 54.6% | -60.9% (active) | 41.8% | 26.1% | – | 27.9% | -21.8% (active) | 54.6% | 43.7% | -27.9% (active) | -76.9% (active) | 40.4% | 70.2% | 1.78% (active) | – | 4.75% (active) | 43.6% | -49.1% (active) | 6.52% (active) | – |
| CN=C1C=C/C(=N/N=c2/ccn(O)cc2C)C=C1C | 104% | 115% | – | 86.4% | 96.8% | 102% | 90.2% | 98.5% | 101% | 97.2% | 99.5% | 84.4% | 101% | 95.2% | 89% | 95.4% | 120% | – | 102% | 97.8% |
| COC(=O)C1(C)COP(=O)(NC23CC4CC(CC(C4)C2)C3)OC1 (configuration not stated) | 95.4% | 106% | – | 119% | 107% | 104% | 110% | 101% | 104% | 101% | 100% | 94.9% | 104% | 94.6% | 109% | 98.2% | 98.7% | 104% | 99.5% | 99.9% |
| NS(=O)(=O)c1ccc(N2N=C(c3ccc(Br)cc3)CC2c2cn(-c3ccccc3)nc2-c2ccc(Cl)cc2)cc1 (configuration not stated) | 94.7% | 63% | – | 99% | 88.9% | 84.7% | 104% | 96.7% | 83.7% | 78.7% | 76.6% | 92.4% | 96% | 73.3% | 82.5% | 88% | 108% | 92.7% | 86.9% | 99.7% |
| COC(=O)c1cc2oc(/C=N/NC(=O)c3cc4oc(-c5cccc(C(F)(F)F)c5)cc4[nH]3)cc2n1Cc1ccccc1 | 111% | 91.3% | 6.57% (active) | 104% | – | 84.8% | 92.4% | -29.3% (active) | 121% | 98.1% | 104% | 84.4% | 112% | 90.3% | 83.4% | 97.6% | 113% | – | 101% | 108% |
| O=C1OCC2=C1C(c1ccc(Cl)c(Cl)c1)c1cc3c(cc1N2CCO)CCC3 (configuration not stated) | 7.85% (active) | 19.7% | – | 8.3% (active) | 21% | 44.3% | -10.2% (active) | 60.2% | 12.1% | 13.4% | 3.94% (active) | 18% | 32.5% | 25.5% | 13.7% | 32.8% | 47.3% | -9.42% (active) | 16% | 30% |
| O=C1OCC2=C1C(c1cccc(Br)c1)c1cc3c(cc1N2CCO)OCCO3 (configuration not stated) | -30.9% (active) | 17.5% | – | -21.5% (active) | 38.2% | 19% | 0.257% (active) | 49% | 14.6% | 13.9% | 2.11% (active) | 28.5% | 31.6% | 25.4% | 27.3% | 23.5% | 51.7% | -4.99% (active) | 6.01% (active) | 1.61% (active) |
